One test has as its target Interleukin-8 (IL8, CXCL8), C-terminal His-tagged (Homo sapiens, UniProt P10145 SEQ:1-72). The test is described as follows: competition; competition TR-FRET; Aptamer 116 variant. The note with it: tags: C-terminal His (Sino Biological); stem-loop; ssRNA; 2'-F G except 2'-OMe G at X (CGGU-GGGA-AACGU-GAGAU-GGXUU-GCCG); 2'-OMe A,C,U; 5' C6NH2; 3' idT. An excerpt: 2′OMe modifications may impart higher duplex stability, increased metabolic stability in serum and vitreous, and may have greater coupling efficiency during synthesis compared to 2′F-containing nucleotides. The use of these nucleotides may also avoid the potential loss of the 2′F group during production, which can happen during deprotection steps and exposure to heat. To probe the effect of 2′F-G to 2′OMe-G substitution on target binding, variants of Aptamer 116 and 212 were synthesized where 2′F-G was selectively substituted with 2′OMe-G (Table 49) and assayed for activity by competition TR-FRET using ALEXA FLUOR® 647-labeled parent Aptamer 212. 2′OMe-G replacements were well tolerated in all positions of stem S1 (Aptamers 242-248).
(Time-resolved FRET reads energy transfer from a long-lived donor to a nearby acceptor.)
As to “CGGUGGGAAACGUGAGAUGGGUUGCCG [listing 1 of 4 here]”, the binding signal is > 10 fold worse than Aptamer 212.

The test is the same for the next values; noted with them: tags: C-terminal His (Sino Biological); stem-loop; ssRNA; 2'-F G except 2'-OMe G at X (CGGU-GGGA-AACGU-GAGAU-GXGUU-GCCG); 2'-OMe A,C,U; 5' C6NH2; 3' idT.
Consider “CGGUGGGAAACGUGAGAUGGGUUGCCG [listing 2 of 4 here]”, for which the binding signal was > 10 fold worse than Aptamer 212.

The same test, now with this note: tags: C-terminal His (Sino Biological); stem-loop; ssRNA; 2'-F G except 2'-OMe G at X (CGGU-GGGA-AACGU-GAGAU-XGGUU-GCCG); 2'-OMe A,C,U; 5' C6NH2; 3' idT.
Turning to “CGGUGGGAAACGUGAGAUGGGUUGCCG [listing 3 of 4 here]”, the binding signal was > 10 fold worse than Aptamer 212.

Still in this test, the particulars now being: tags: C-terminal His (Sino Biological); stem-loop; ssRNA; 2'-F G except 2'-OMe G at X (CGGU-GGGA-AACXU-GAGAU-GGGUU-GCCG); 2'-OMe A,C,U; 5' C6NH2; 3' idT.
Regarding “CGGUGGGAAACGUGAGAUGGGUUGCCG [listing 4 of 4 here]”, the binding signal is > 10 fold worse than Aptamer 212.

Source of the values: patent US20210230599, “STEM-LOOP COMPOSITIONS AND METHODS FOR INHIBITING INTERLEUKIN-8” (VITRISA THERAPEUTICS, INC., published 2021).
